A number with no mark means an inactive call. Inconclusive results are not listed. Where a call stands in place of a potency, no number is given. Activity calls are given as the source filed them. Unless noted, calls follow the shape of the dose curve; as a rule, active = well fitted curve in the direction sought with a large enough effect in the repeat runs; inconclusive = weak or mixed curves; inactive = no such curve, though single readings can be large; an effect the other way counts as inactive or inconclusive.
Assays:
[1] = qHTS assay to identify small molecule agonists of the estrogen receptor alpha (ER-alpha) signaling pathway in the presence of an antagonist - cell viability counter screen (AID 1259386);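 also: series mostly up to about 92 µM; cells exposed to compounds for 22 h at 37 °C before the viability read; nearly all actives have a fitted effect of over 30% in size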
Method in brief: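 Cells are starved of estrogens for 5 days in charcoal-stripped serum, seeded for 24hr and co-treated with ICI-182,780 (10.0nM final) and test compounds. After 22hr at 37C, viability is read as CellTiter-Fluor fluorescence.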

[2] = biological target: Progesterone receptor (Homo sapiens) (UniProt P06401); test: qHTS assay to identify small molecule agonists of the progesterone receptor (PR) signaling pathway (AID 1346784; calls by dose curve; also: nearly all actives have a fitted effect of over 30% in size)
Method in brief: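 Seed PR-UAS-bla HEK 293T cells (2% charcoal-stripped FBS), incubate 6 hr at 37C; add compounds in DMSO, 16 hr at 37C; add LiveBLAzer B/G substrate, 2 hr RT; read fluorescence intensity.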

[3] = biological target: Progesterone receptor (Homo sapiens) (UniProt P06401); test: qHTS assay to identify small molecule antagonists of the progesterone receptor (PR) signaling pathway (AID 1346795; active = well fitted inhibition curve with a large enough effect in the signal ratio in the repeat runs, not every such curve was filed as active; the % refers to the signal ratio)
Method in brief: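 Screening used a GripTite HEK293T line with PR-responsive UAS-beta-lactamase. Cells were challenged with compound in the presence of 1 nM R5020 final for 16 hr at 37C; B/G FRET substrate, 2 hr room temperature, fluorescence.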

[4] = qHTS assay to identify small molecule antagonists of the progesterone receptor (PR) signaling pathway - cell viability counter screen (AID 1346798); also: series mostly up to about 92 µM; nearly all actives have a fitted effect of over 50% in size
Method in brief: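 Measures cytotoxicity in parallel with the PR antagonist reporter read: HEK293T PR-UAS-bla cells get compound and R5020 for 16 hr, and remaining viable cells are quantified by CellTiter-Glo luminescence.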

[5] = qHTS assay to identify small molecule agonists of the progesterone receptor (PR) signaling pathway - cell viability counter screen (AID 1346799; calls by dose curve; also: nearly all actives have a fitted effect of over 45% in size)
Method in brief: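 Using the same plates as the PR reporter screen, HEK293T PR-UAS-bla cells received compounds for 16 hr at 37C and were then lysed with CellTiter-Glo; luminescence was read 30 min later at room temperature.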

[6] = qHTS assay to identify small molecule antagonists of the TGF-beta/Smad signaling pathway - cell viability counter screen (AID 1346824); also: nearly all actives have a fitted effect of over 50% in size
Method in brief: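 SBE-bla HEK 293T cells were plated overnight at 37 C, then given compounds in DMSO plus TGF-beta1 (added as 0.25 ng/mL solution) for 5 hr. After the bla read, CellTiter-Glo was added to the same wells and luminescence read after 30 min at room temperature.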

[7] = qHTS assay to identify small molecule agonists of the TGF-beta/Smad signaling pathway - cell viability counter screen (AID 1346829); also: top concentration of the series differs between compounds; nearly all actives have a fitted effect of over 45% in size
Method in brief: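 Compound-treated SBE-bla HEK 293T cells (5 hr, 37 C) were assessed for viability with CellTiter-Glo in parallel with the reporter read.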

[8] = qHTS assay to identify small molecule agonists of the TGF-beta/Smad signaling pathway (AID 1346859; active = well fitted activation curve with a large enough effect in the signal ratio in the repeat runs, not every such curve was filed as active; the % refers to the signal ratio; also: series mostly up to about 77 µM)
Method in brief: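 Beta-lactamase reporter activity downstream of Smad binding elements was measured in stably transfected HEK 293T cells; compounds were incubated for 5 hr, substrate for 2 hr at room temperature.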

[9] = biological target: Thyrotropin-releasing hormone receptor (Homo sapiens) (UniProt P34981); test: qHTS assay to identify small molecule antagonists of the thyrotropin-releasing hormone receptor (TRHR) signaling pathway (AID 1346877; active = well fitted inhibition curve with a large enough effect in the repeat runs, not every such curve was filed as active; also: series mostly up to about 51 µM)
Method in brief: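 Cells (TRHR-HEK293) are plated and kept 18 h at 37 °C/5% CO2. A calcium-sensitive dye is added for 2 h, compound follows for 5 min at room temperature, and TRH is then given at 1 nM final.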

[10] = biological target: Thyrotropin-releasing hormone receptor (Homo sapiens) (UniProt P34981); test: qHTS assay to identify small molecule agonists of the thyrotropin-releasing hormone receptor (TRHR) signaling pathway (AID 1346891; calls by dose curve; also: potency is read from the fitted curve at half-maximal effect;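 as to activation: HEK293 cells expressing TRHR with calcium dye readout; series mostly up to about 58 µM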)
Method in brief: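 Overnight-plated (18 h, 37 °C, 5% CO2) TRHR-Hek293 cells; 2 h calcium dye at 37 °C; compound in DMSO; 3-min kinetic fluorescence read.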

[11] = Human pregnane X receptor (PXR) small molecule agonists, qHTS cell viability counter screen (AID 1346977); also: nearly all actives have a fitted effect of over 50% in size
Method in brief: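 After a 5hr pre-incubation, PXR-Luc HepG2 cells received compounds plus positive control in DMSO and were kept 24hr at 37C. Cell viability was quantified by fluorescence from CellTiter-Fluor added for the final hour.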

[12] = Caspase-3/7 induction in HepG2 cells by small molecules, qHTS assay (AID 1346978); also: nearly all actives have a fitted effect of over 15% in size
Method in brief: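 Wild-type HepG2 cells (2,000/well) were settled 5 h at 37 C, 5% CO2, then exposed to compounds in DMSO for 17 h. Caspase-3/7 activity was read by luminescence 30 min after adding Caspase-Glo 3/7 reagent at room temperature.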

[13] = Caspase-3/7 induction in CHO-K1 cells by small molecules, qHTS cell viability counter screen (AID 1346979); also: nearly all actives have a fitted effect of over 35% in size
Method in brief: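 Multiplexed with Caspase-Glo 3/7 in CHO-K1 cells, this counter screen added CellTiter-Fluor after 16hr of compound exposure and recorded fluorescence 1hr later.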

[14] = Caspase-3/7 induction in CHO-K1 cells by small molecules, qHTS assay (AID 1346980); also: nearly all actives have a fitted effect of over 15% in size
Method in brief: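 Wild-type cells were seeded at 1,500 per well and settled 5 hr at 37 C, 5% CO2, then exposed to DMSO-dissolved compounds for 17 hr. Caspase-Glo 3/7 reagent was added, and luminescence was read after 30min at room temperature.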

[15] = Caspase-3/7 induction in HepG2 cells by small molecules, qHTS cell viability counter screen (AID 1346981); also: series mostly up to about 92 µM; nearly all actives have a fitted effect of over 30% in size
Method in brief: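 Steps: seed 2,000 HepG2 cells per well; incubate 5 hr at 37 C; pin-add compounds in DMSO; incubate 16 hr; add CellTiter-Fluor; after 1 hr at 37 C and 5% CO2, read fluorescence.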

[16] = biological target: Nuclear receptor subfamily 1 group I member 2 (Homo sapiens) (UniProt O75469); test: Human pregnane X receptor (PXR) small molecule agonists, qHTS assay (AID 1346982); also: nearly all actives have a fitted effect of over 35% in size
Method in brief: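 Agonist mode qHTS: PXR-Luc HepG2 cells plated 5 hr before DMSO-dissolved compounds were pinned in, cultured 24 hr at 37 C, 5% CO2; ONE-Glo luminescence readout.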

[17] = biological target: Cytochrome P450 2D6 (Homo sapiens) (UniProt P10635); test: Cytochrome P450 Family 2 Subfamily D Member 6 (CYP2D6) small molecule antagonists: luciferase reporter qHTS assay (AID 1671196); also: nearly all actives have a fitted effect of over 50% in size; also: potency is read from the fitted curve at half-maximal effect
Method in brief: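 P450-Glo format: CYP2D6 converts a proluciferin substrate to luciferin in an NADPH-driven reaction lasting 1 h at room temperature. Light output, proportional to CYP2D6 activity, reflects interference by test chemicals.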

[18] = biological target: Nuclear receptor subfamily 1 group I member 2 (Rattus norvegicus) (UniProt Q9R1A7); test: Rat pregnane X receptor (rPXR) activation by small molecules, qHTS assay (AID 1346983); settings: rPXR luciferase reporter cells, One-Glo luminescence, 24 h; max activation: active compounds read high; also: nearly all actives have a fitted effect of over 20% in size
Method in brief: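 Cell-based rPXR luciferase reporter assay, 2,000 cells per well, rested 5hr at 37 C before compound addition in DMSO, then 24 hr at 37 C. One-Glo reagent was added and luminescence read after 30 min at room temperature.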

[19] = biological target: Nuclear receptor subfamily 1 group I member 2 (Homo sapiens) (UniProt O75469); test: CYP3A4 induction through human pregnane X receptor (PXR) by small molecules, qHTS assay (AID 1346984); also: nearly all actives have a fitted effect of over 40% in size
Method in brief: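 Steps: seed DPX-2 cells, 5 hr at 37C; pin-transfer compounds; 24 hr at 37C; add Luciferin-IPA (3uM final), 3 hr at 37C; add One-Glo, 30 min RT; read luminescence.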

[20] = biological target: Nuclear receptor subfamily 1 group I member 2 (Homo sapiens) (UniProt O75469); test: Human pregnane X receptor (PXR) activation by small molecules, qHTS assay (AID 1346985); also: nearly all actives have a fitted effect of over 40% in size
Method in brief: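 DPX-2 cells (HepG2 co-transfected with a PXR response element and a CYP3A4-promoter luciferase construct) were seeded at 2,000 per well, rested 5 hr at 37C, then exposed to DMSO-dissolved compounds for 24 hr. Activation was read as luciferase luminescence.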

Sequence of Nuclear receptor subfamily 1 group I member 2 (Homo sapiens) (O75469 whole entry, looked up): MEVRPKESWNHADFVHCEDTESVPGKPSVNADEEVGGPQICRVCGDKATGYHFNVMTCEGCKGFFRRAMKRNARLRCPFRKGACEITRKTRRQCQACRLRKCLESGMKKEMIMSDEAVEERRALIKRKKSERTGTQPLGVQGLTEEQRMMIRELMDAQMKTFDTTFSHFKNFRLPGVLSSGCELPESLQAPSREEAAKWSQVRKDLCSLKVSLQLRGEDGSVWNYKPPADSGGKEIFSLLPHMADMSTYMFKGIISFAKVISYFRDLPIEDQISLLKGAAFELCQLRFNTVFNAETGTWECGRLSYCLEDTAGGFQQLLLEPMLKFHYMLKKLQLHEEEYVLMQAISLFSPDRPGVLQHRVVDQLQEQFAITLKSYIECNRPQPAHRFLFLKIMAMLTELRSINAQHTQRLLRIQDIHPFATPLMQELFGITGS
Sequence of Progesterone receptor (Homo sapiens) (P06401 whole entry, looked up): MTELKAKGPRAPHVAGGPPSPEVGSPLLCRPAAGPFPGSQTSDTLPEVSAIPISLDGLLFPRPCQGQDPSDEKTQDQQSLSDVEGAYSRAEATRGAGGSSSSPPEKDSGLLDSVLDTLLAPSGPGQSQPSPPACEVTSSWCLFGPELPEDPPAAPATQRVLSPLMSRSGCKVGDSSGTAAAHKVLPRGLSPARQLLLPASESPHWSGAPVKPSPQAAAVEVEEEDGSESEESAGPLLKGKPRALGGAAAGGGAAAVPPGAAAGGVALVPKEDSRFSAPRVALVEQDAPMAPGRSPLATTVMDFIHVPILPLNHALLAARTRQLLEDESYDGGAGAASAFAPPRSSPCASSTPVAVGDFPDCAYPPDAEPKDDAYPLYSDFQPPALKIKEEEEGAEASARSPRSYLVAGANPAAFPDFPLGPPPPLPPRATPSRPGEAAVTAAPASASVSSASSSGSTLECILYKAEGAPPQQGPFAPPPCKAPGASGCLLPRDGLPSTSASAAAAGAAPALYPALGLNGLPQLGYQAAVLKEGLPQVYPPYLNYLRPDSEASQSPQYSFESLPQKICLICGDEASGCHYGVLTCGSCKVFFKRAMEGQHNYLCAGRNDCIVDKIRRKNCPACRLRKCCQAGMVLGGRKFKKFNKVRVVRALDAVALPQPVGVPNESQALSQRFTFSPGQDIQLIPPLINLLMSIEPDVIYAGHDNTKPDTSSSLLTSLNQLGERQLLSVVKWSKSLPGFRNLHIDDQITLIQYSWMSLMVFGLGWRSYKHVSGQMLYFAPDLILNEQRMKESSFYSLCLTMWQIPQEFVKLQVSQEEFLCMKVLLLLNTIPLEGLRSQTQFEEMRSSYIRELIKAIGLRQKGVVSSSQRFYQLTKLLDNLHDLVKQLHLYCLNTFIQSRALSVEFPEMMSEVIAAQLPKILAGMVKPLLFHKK
Sequence of Thyrotropin-releasing hormone receptor (Homo sapiens) (P34981 whole entry, looked up): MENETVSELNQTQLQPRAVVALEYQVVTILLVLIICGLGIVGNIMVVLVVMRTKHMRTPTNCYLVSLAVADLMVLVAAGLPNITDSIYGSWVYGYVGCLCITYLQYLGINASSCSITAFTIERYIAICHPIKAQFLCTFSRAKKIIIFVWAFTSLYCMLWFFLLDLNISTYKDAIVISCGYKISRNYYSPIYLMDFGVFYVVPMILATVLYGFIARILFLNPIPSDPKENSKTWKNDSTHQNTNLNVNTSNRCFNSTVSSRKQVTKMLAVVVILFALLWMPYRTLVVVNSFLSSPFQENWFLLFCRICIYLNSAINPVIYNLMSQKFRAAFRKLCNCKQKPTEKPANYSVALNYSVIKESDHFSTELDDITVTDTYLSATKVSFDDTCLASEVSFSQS
Sequence of Cytochrome P450 2D6 (Homo sapiens) (P10635 whole entry, looked up): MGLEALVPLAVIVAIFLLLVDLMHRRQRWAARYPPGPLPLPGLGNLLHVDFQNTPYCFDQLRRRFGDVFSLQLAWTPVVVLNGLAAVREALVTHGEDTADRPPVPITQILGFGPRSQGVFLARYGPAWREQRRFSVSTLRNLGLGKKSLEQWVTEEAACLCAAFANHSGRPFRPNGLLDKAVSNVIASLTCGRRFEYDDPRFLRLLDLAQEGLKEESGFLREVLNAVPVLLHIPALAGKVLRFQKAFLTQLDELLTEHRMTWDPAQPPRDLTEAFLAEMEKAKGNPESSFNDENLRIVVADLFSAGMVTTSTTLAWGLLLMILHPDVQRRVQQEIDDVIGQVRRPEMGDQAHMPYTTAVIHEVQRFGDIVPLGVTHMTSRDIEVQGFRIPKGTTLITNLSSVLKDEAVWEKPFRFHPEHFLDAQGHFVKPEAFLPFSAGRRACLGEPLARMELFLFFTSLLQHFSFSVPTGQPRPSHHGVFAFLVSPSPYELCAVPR
Sequence of Nuclear receptor subfamily 1 group I member 2 (Rattus norvegicus) (Q9R1A7 whole entry, looked up): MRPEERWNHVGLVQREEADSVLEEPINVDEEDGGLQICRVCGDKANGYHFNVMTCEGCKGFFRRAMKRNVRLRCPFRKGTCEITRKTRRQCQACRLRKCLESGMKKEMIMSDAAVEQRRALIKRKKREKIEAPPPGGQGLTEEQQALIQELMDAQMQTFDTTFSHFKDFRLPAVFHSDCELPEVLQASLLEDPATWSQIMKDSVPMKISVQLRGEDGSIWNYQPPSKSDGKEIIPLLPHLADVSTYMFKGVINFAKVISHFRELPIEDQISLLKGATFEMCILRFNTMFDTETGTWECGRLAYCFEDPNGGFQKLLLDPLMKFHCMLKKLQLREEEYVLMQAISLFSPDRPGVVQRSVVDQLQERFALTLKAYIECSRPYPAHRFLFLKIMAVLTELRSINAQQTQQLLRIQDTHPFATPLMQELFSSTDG

## O=C(O)c1ccc(CO)o1
[1]
  Potency: inactive
[2]
  Potency: inactive
[3]
  Potency: inactive
[4]
  Potency: inactive
[5]
  Potency: inactive
[6]
  outcome: inactive
[7]
  outcome: inactive
[8]
  outcome: inactive
[9]
  outcome: inactive
[10]
  Potency: inactive
[11]
  Potency: inactive
[12]
  Potency: inactive
[13]
  Potency: inactive
[14]
  outcome: inactive
[15]
  Potency: inactive
[16]
  Potency: inactive
[17]
  Potency: 18.2 µM (active)

## C/C(=N/NC(=O)c1ccncc1)C(=O)O
[1]
  Potency: inactive
[2]
  Potency: inactive
[3]
  Potency: inactive
[4]
  Potency: inactive
[5]
  Potency: inactive
[6]
  outcome: inactive
[7]
  outcome: inactive
[8]
  outcome: inactive
[11]
  Potency: inactive
[12]
  Potency: inactive
[13]
  Potency: inactive
[14]
  outcome: inactive
[15]
  Potency: inactive
[16]
  Potency: inactive
[17]
  Potency: inactive

## C[N+](C)(C)CCOC(N)=O
[1]
  Potency: inactive
[2]
  Potency: inactive
[3]
  Potency: inactive
[4]
  Potency: inactive
[5]
  Potency: inactive
[6]
  outcome: inactive
[7]
  outcome: inactive
[8]
  outcome: inactive
[10]
  Potency: 3.38 µM (active)
[11]
  Potency: inactive
[12]
  Potency: inactive
[13]
  Potency: inactive
[14]
  outcome: inactive
[15]
  Potency: inactive
[18]
  max activation: 0.11%
[19]
  Potency: inactive
[20]
  Potency: inactive
[17]
  Potency: inactive

## C=CC(=O)NCOCC(C)C
[1]
  Potency: inactive
[2]
  Potency: inactive
[3]
  Potency: inactive
[4]
  Potency: inactive
[5]
  Potency: inactive
[6]
  outcome: inactive
[7]
  outcome: inactive
[8]
  outcome: inactive
[10]
  Potency: inactive
[11]
  Potency: inactive
[12]
  Potency: inactive
[13]
  Potency: inactive
[14]
  outcome: inactive
[15]
  Potency: inactive
[17]
  Potency: inactive

## c1ccc(COCc2ccccc2)cc1
[1]
  Potency: inactive
[2]
  Potency: inactive
[3]
  Potency: inactive
[4]
  Potency: inactive
[5]
  Potency: inactive
[6]
  outcome: inactive
[7]
  outcome: inactive
[8]
  outcome: inactive
[9]
  outcome: inactive
[10]
  Potency: inactive
[11]
  Potency: inactive
[12]
  Potency: inactive
[13]
  Potency: inactive
[14]
  outcome: inactive
[15]
  Potency: inactive
[16]
  Potency: inactive
[17]
  Potency: inactive

## COc1cc2[nH]c(=O)[nH]c(=O)c2cc1OC
[1]
  Potency: inactive
[2]
  Potency: inactive
[3]
  Potency: inactive
[4]
  Potency: inactive
[5]
  Potency: inactive
[6]
  outcome: inactive
[7]
  outcome: inactive
[8]
  outcome: inactive
[9]
  outcome: inactive
[10]
  Potency: inactive
[11]
  Potency: inactive
[12]
  Potency: inactive
[13]
  Potency: inactive
[15]
  Potency: inactive
[16]
  Potency: inactive
[18]
  max activation: -3.43%
[19]
  Potency: inactive
[20]
  Potency: inactive
[17]
  Potency: inactive

## CC(C)(CCl)c1ccccc1
[1]
  Potency: inactive
[2]
  Potency: inactive
[3]
  Potency: inactive
[4]
  Potency: inactive
[5]
  Potency: inactive
[6]
  outcome: inactive
[7]
  outcome: inactive
[8]
  outcome: inactive
[9]
  outcome: inactive
[10]
  Potency: inactive
[11]
  Potency: inactive
[13]
  Potency: inactive
[15]
  Potency: inactive
[17]
  Potency: inactive
